Compounds without any hit were thinned out: in the full panel of roughly 83,000, 20% have a hit.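 Method: cells in 96-well plates; compound added at one concentration; 48 h incubation; percent growth measured; values under 10 scored active.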 A number with no mark means an inactive call. The source made the active and inactive calls.

For the assay, the system named is CAKI-1 renal. Description: NCI-60 one-dose screen, 48 h (100 = growth as untreated, 0 = no growth, -100 = all killed). Particulars: 10 µM unless noted.
In the case of `CCOC(=O)c1c(C)[nH]c2ccc(O)cc12`, the growth was 97.8%.

With `CCC1CCCCN1C(=S)N/N=C(\C)c1ccccn1` (centres undefined), the growth is 10.4%.

As for `CC(/C=N/NC(N)=S)Cc1ccc(C(C)C)cc1` (centres undefined), the growth is 58.7%.

In the case of `Nc1ccc(C(=O)/C=C/c2ccccc2)cc1`, the growth is 98.5%.

Turning to `Cc1oc2c(C)c3oc(=O)cc(C)c3cc2c1CCl`, the growth was 51.8%.

With `O=C(/C(Cl)=N/O)c1ccc(-c2ccccc2)cc1`, the growth was 91.1%.

With `CC(C)c1ccc(Nc2n[nH]c(=S)s2)cc1`, the growth was 114%.

In the case of `NC(=S)N/N=C\c1nccc2c(N)cccc12`, the growth was -23.9% (active).

In the case of `COc1cc2c(c(OC)c1OC)-c1ccc(NCc3ccccc3)c(=O)cc1[C@@H](NC(C)=O)CC2`, the growth was 28.8%.

With `CCCCCCCCCCCCCCCCSC(=NCC)NCC`, the growth was -25.9% (active).

For the compound `CN(Cc1ccccc1)c1ccc(SC#N)cc1`, the growth is 98.9%.

`CC(=O)Nc1ccc(C(=O)CCl)cc1`: the growth is 38.6%.

Take `O=[N+]([O-])c1ccc(N2CCN(Cc3ccccc3)CC2)c2c1no[n+]2[O-]`: the growth was 15.3%.

`CCOC(=O)NC(/C=C/c1ccccc1)NC(=O)OCC`: the growth was 94.5%.

Regarding `CCCCN(CCCC)CCCCCCCCCCO`, the growth was 105%.

With `S=C1SCN(Cc2cccs2)CN1Cc1cccs1`, the growth is 99.4%.

In the case of `CCOC(=O)/C(=C\c1ccc2ccccc2c1)P(=O)(OCC)OCC`, the growth was 45.5%.

On to `Nc1ccc(Oc2ccccc2)c(Cl)c1`, for which the growth is 100%.

For `COc1ccc(C(Cn2ccnc2)Sc2ccc(Cl)c(Cl)c2)cc1` (centres undefined), the growth was 62.3%.

These data come from PubChem BioAssay (NCI).
